Screening data: PubChem, several laboratories
In the library only some 5.2% were active in any assay of this set; here they are far more common.
CR mimetic SO: yeast age-related superoxide inhibition as caloric restriction mimetic | AID 2690 | S. cerevisiae aged cells, superoxide DHE fluorescence; stronger effect = lower value | superoxide response (% of plate mean), % at 10 µM | hit rate 0.18% among 330,000;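 active = superoxide response under a set limit, about three screen SD below normal, cut at about 65% in these data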;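 note: yeast aged for seven days with compound at 30 °C before DHE staining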
ALR inh: human ALR oxidase inhibition via reduced H2O2. AID 485317. hit rate 3.8% among 290,000. inhibition, % (test concentration not listed). P55789. purified ALR, DTT oxidation, H2O2 HRP-luminol luminescence;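 active = mean replicate inhibition above about 79%, with every replicate also reaching it, limit read from the data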
Target sequence (P55789 whole entry, looked up): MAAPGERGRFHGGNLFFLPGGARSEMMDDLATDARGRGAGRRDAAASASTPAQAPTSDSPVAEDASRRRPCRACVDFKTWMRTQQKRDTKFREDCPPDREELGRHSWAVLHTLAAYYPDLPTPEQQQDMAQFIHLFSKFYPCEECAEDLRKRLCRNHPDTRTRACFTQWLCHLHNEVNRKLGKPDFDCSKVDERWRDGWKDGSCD
NRP1-CendR mod: NRP-1/CendR interaction modulation; FAM-RPARPAR peptide binding to NRP-1, fluorescence polarization; O14786; hit rate 0.85% among 360,000; inhibition, % at 25 µM; AID 602438;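 active = inhibition or corrected inhibition above about 18%, plus a signal ratio from 0.5 to 1.5, limit read from the data, passing the limit was not always enough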
APOBEC3A inh: inhibitors of human APOBEC3A DNA deaminase | P31941 | AID 493011 | hit rate 0.41% among 330,000 | recombinant A3A, FAM/TAMRA ssDNA deamination fluorescence | inhibition, % at 20 µM;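 active = at least 40% inhibition at 20 µM here, with at most 30% in a related deaminase screen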
Target sequence (P31941 whole entry, looked up): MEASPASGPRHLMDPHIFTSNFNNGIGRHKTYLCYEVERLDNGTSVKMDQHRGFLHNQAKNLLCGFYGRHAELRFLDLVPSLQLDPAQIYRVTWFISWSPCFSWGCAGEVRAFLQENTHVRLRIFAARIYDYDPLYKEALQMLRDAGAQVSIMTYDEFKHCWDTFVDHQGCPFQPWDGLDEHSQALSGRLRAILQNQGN
M18AAP inhibitor: blocks P. falciparum M18 aspartyl aminopeptidase; hit rate 1.2% among 290,000; inhibition, % at 7.35 µM; recombinant PfM18AAP, H-Glu-NHMec fluorogenic cleavage;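 active = inhibition above the campaign mean inhibition over all tested compounds plus 3 SD, cut at about 28% in these data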
APOBEC3G inh: inhibitors of human APOBEC3G DNA deaminase; Q9HC16; recombinant A3G, ssDNA deamination FAM/TAMRA fluorescence; inhibition, % at 20 µM; hit rate 0.28% among 330,000; AID 493012;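 active = inhibition of at least 40% at 20 µM, with no more than 30% in the related APOBEC3A deaminase screen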
A3G conf: APOBEC3G (human) deaminase inhibition, confirmed | shares compounds with APOBEC3G inh | recombinant A3G ssDNA deaminase, UDG/FAM-TAMRA fluorescence | inhibition, % at 20 µM | hit rate 72% among 890 | AID 493152;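 active = inhibition reaching a set limit in any replicate at 20 µM, the limit being 80% of the first screen's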
UDG ctr A3G: inhibits E. coli UDG, flagging false APOBEC3G inhibitors. AID 504715. 710 tested, under 10 active. shares compounds with APOBEC3G inh. UDG counterscreen, FAM/TAMRA oligo fluorescence. inhibition, % at 20 µM;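 active = compounds giving 40% or more inhibition at 20 µM in any one of the three replicates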;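 note: inhibitors lower the FAM signal released by uracil excision and alkaline cleavage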
Target sequence (P12295 whole entry, looked up): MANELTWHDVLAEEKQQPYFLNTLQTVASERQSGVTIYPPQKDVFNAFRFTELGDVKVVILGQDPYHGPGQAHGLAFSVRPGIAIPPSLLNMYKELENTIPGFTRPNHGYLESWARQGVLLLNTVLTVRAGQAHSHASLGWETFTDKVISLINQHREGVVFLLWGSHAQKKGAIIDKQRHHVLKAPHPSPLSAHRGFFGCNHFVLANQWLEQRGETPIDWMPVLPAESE
A number is an active result; i = inactive; nt = not tested or not shown.

SMILES	CR mimetic SO	ALR inh	NRP1-CendR mod	APOBEC3A inh	M18AAP inhibitor	APOBEC3G inh	A3G conf	UDG ctr A3G
Cn1c(=O)c2ccccc2n2c(=S)[nH]nc12	i	i	i	i	i	44	70	i
Cc1ccccc1NC(=S)N1CCCC1	i	i	i	i	i	i	nt	nt
CC1(C)Cc2cccc(OCC(=O)N3CCN(c4ccccc4Cl)CC3)c2O1	i	i	i	i	nt	i	nt	nt
S=c1cnc2ccccc2[nH]1	i	i	i	i	i	62	84	i
N/C(=N\c1nc2ccccc2o1)NC(=O)c1ccccc1	i	i	i	i	i	61	i	i
Cc1n[nH]c(=S)n1/N=C/c1ccc(-c2ccccc2[N+](=O)[O-])o1	i	i	i	i	i	45.3	67.9	i
COC(=O)[C@]1(C)N[C@H](CN(C)C(=O)COc2ccccc2)[C@@H]2C(=O)N(C)C(=O)[C@@H]21	i	nt	i	i	nt	74	i	nt
Cc1ccc(-c2nnc(-c3cccs3)o2)cc1	i	i	i	i	i	i	nt	nt
CCNC(=S)Nc1ccc2c(c1)c(=O)n(C)n2Cc1cccc(C(F)(F)F)c1	nt	nt	i	nt	nt	nt	nt	nt
COc1cc(/C=N/n2c(-c3n[nH]c4c3CCC4)n[nH]c2=S)cc(OC)c1O	i	95	i	i	i	54	68	i
CS/C(N)=N/N=C/c1cc(Br)cc(Br)c1O	i	i	i	i	i	i	nt	nt
Cc1cc(-c2n[nH]c(=S)n2/N=C/C=C/c2ccccc2)n[nH]1	i	i	i	i	i	46.5	72.1	i
CC1CC(C)CN(C(=O)c2nn(C)c3c2CSc2ccccc2-3)C1 (stereo not given)	i	i	i	i	i	i	nt	nt
COc1ccccc1/C=C/C=N/n1c(-c2ccccn2)n[nH]c1=S	i	nt	i	i	i	45.3	87.5	i
CSCCC(NC(=O)c1ccc(C(C)(C)C)cc1)C(=O)O (stereo not given)	i	i	i	i	i	i	nt	nt
Cc1cccc(N2CCN(C(=S)c3ccc([N+](=O)[O-])cc3)CC2)c1	i	i	i	i	29.6	55.5	43.6	i
c1ccc(Cn2ncc3ccccc32)cc1	i	i	i	i	i	i	nt	nt
Nn1c(-c2cccc(Br)c2)n[nH]c1=S	i	i	i	i	i	59	80	i
COc1ccc(/C=C(\C#N)C(=O)c2c(C)[nH]c3ccccc23)cc1OC	i	i	i	i	i	i	nt	nt
C=C(C)C(=O)Nc1cccc(C2=NOC3(C2)C[C@H](C(N)=O)N(C(=O)CC)C3)c1 (stereo not given in full)	i	i	i	i	nt	87.7	92.2	nt
COc1ccc(CC(=S)N2CCOCC2)cc1	i	i	i	i	i	45	41	i
O=C1/C(=C/c2cccs2)Sc2ccccc21	i	nt	i	i	i	i	nt	nt
Cc1ccc(/C=N/NC(=O)c2ccc(Br)o2)s1	i	i	i	i	i	59	i	i
O=C(CSCc1ccc(F)cc1)N1CCN(c2ccccc2)CC1	i	i	i	i	i	i	nt	nt
CCn1c(-c2cc3c(C(F)(F)F)nn(C)c3s2)n[nH]c1=S	i	i	i	i	i	40.9	63.3	i
SMILES	CR mimetic SO	ALR inh	NRP1-CendR mod	APOBEC3A inh	M18AAP inhibitor	APOBEC3G inh	A3G conf	UDG ctr A3G
CCOC(=O)CSc1nc2c(sc(=S)n2-c2ccccc2)c(=O)n1-c1ccc(OC)cc1OC	i	nt	i	i	30	41	28	i
COC(=O)c1ccc(/C=N/NC(=O)CC(=O)NC2CCCCC2)cc1	i	i	i	i	i	i	nt	nt
O=C(O)[C@H]1CCCN1C(=O)c1ccccc1N1C(=O)[C@@H]2Cc3c([nH]c4ccccc34)C(c3cccc(Cl)c3)N2C1=O (stereo not given in full)	i	nt	i	i	i	i	nt	nt
CCn1c(C)c(C)c2cc(C(=O)NCCCN3CCN(C)CC3)ccc21	i	i	i	i	i	i	nt	nt
COc1cc(N=c2ssnc2Cl)cc(OC)c1	i	i	i	i	i	65	65	nt
O=S(=O)(NC(=NC1CCCCC1)c1ccccc1)c1ccc(F)cc1	i	i	i	i	i	i	nt	nt
O=C(Nc1cc(S(=O)(=O)N2CCOCC2)ccc1N1CCCCC1)c1cc(-c2ccccn2)nc2ccccc12	i	i	i	i	i	53	58	i
CN(C)c1ccc(/C=N/Nc2cccc(C(=O)O)c2)cc1	i	99	i	i	i	47	i	nt
Cc1cccn2c(=O)nc(SCC(=O)N3CCOCC3)nc12	i	i	i	i	nt	i	nt	nt
CCOc1ccc2[nH]c(=S)[nH]c2c1	i	nt	i	i	i	i	nt	nt
CC(=O)NCCC(=O)Nc1nc(-c2c[nH]c3ccccc23)cs1	nt	nt	i	i	i	79	i	i
Cc1ccc(NNC(=O)c2ccno2)cc1C	i	98	i	i	i	42	39	i
CC1(C)Cc2ccccc2-c2n[nH]c(=S)n21	i	i	i	i	i	56	90	i
COc1c(OC2OC(C(=O)O)C(O)C(O)C2O)cc(O)c2c(=O)cc(-c3ccccc3)oc12 (stereo not given)	i	i	i	i	i	i	nt	nt
Cc1ccccc1NC(=O)Cn1nnc2ccccc21	i	i	i	i	i	50	i	i
O=C1CCCC2=C1C(c1cccs1)Nc1ccccc1N2 (stereo not given)	i	nt	i	i	i	i	nt	nt
CCCn1c(=O)c2ccccc2n2c(=S)[nH]nc12	i	i	i	i	i	53	69	i
S=c1[nH]nc(-c2ccncc2)n1/N=C/C=C/c1ccccc1	i	92.4	i	i	i	63.4	90.2	i
CN(C)c1ccc(/C=N/n2c(-c3cccnc3)n[nH]c2=S)cc1	i	98	i	i	i	45	83	i
O=c1[nH]c(SCc2ccccc2[N+](=O)[O-])nc2nc[nH]c12	i	i	i	i	i	60.6	i	i
CC(=O)NC(=S)NNC(=O)CCc1ccccc1	i	i	i	i	i	i	nt	nt
CCc1ccc(NC(=O)CSc2nc(=O)n(CCCN(C)C)c3c2CCC3)cc1	i	96.8	i	i	nt	65.0	i	i
